Results as given in PubChem BioAssay AID1477 (National Center for Advancing Translational Sciences (NCATS), 2009).
Hit rate of the full screen: of about 230,000 compounds, fewer than 10 were called active. Roughly 3% stayed inconclusive and do not appear here. Calls come from the whole dose curve; as a rule, active = well fitted curve in the direction sought with a large enough effect; inconclusive = small, poorly fitted or top-dose-only effect, or effect the other way, or another doubt; inactive = no such curve, though single readings can be large or run the other way. Not all results are given here.

biological target: Runt-related transcription factor 1 (Homo sapiens) + Core-binding factor subunit beta (Homo sapiens) (UniProt Q01196+Q13951); experiment: qHTS Assay for Compounds Blocking the Interaction Between CBF-beta and RUNX1 for the Treatment of Acute Myeloid Leukemia; conditions: AlphaScreen CBFb-His/RUNX1-biotin binding, biochemical; series mostly up to 59.8 µM; activity, negative = inhibition: at the top concentration; note: % of control where 0% means no effect
From the text: NIH Chemical Genomics Center [NCGC]
NIH Molecular Libraries Probe Production centers Network [MLPCN]
Assay Submitter (PI): Paul Liu
Core Binding Factor (CBF) abnormalities are associated with 20-25% of all acute myeloid leukemias (AML), of which 5-10% are further sub classified as acute myelomonocytic leukemia with eosinophilia, also known as M4Eo in the FAB classification scheme. This subtype of leukemia is usually associated with chromosome 16 inversion (p13:q22). Chromosome 16 inversion results in formation of the fusion oncogene CBFB-MYH11, which encodes the fusion protein CBF-beta-SMMHC.
It has been hypothesized that the interference of CBF-beta and RUNX1 binding could have therapeutic implications for patients with CBF mediated leukemias. We developed a CBF-beta and RUNX1 binding assay in AlphaScreenTM format and optimized it for high throughput screening to search for inhibitors. The goal of this project is to screen MLPCN's compound collection (MLSMR) for identifying the inhibitors of the interaction between CBF-beta and RUNX1 proteins as research probes. If these probes work well in the animal models, the ultimate goal of this project is to development a new drug treatment for this disease.
This assay can not be used to assess how apparent inhibitors interfere with protein binding, and whether inhibitors specifically bind to either protein. Disruption of this protein-protein interaction, through any mechanism, is the intended target activity.
NCGC Assay Protocol Summary:
Step, Parameter, Description
(1) Reagent, 3 uL CBFb-His/RUNX1-biotin mix incubated together for 20 minutes at room temperature (30 nM each)
(2) Compound or control, 23 nL compound stock solution
(3) Incubation, 15 minutes at Room temperature
(4) Reagent, 1 uL 50 ng each of beads (Nickel beads and streptavidin beads)
(5) Incubation, 90 minutes at Room temperature
(6) Detection, Excitation=365 nm Emission=440 nm, Envision reader in AlphaScreenTM mode
Keywords: MLSMR, MLPCN, NIH Roadmap, qHTS, NCGC, Core binding factor, CBF, CBF-beta, Acute myeloid leukemia

Chain of Runt-related transcription factor 1 (Homo sapiens) + Core-binding factor subunit beta (Homo sapiens) (Q01196 whole entry, looked up): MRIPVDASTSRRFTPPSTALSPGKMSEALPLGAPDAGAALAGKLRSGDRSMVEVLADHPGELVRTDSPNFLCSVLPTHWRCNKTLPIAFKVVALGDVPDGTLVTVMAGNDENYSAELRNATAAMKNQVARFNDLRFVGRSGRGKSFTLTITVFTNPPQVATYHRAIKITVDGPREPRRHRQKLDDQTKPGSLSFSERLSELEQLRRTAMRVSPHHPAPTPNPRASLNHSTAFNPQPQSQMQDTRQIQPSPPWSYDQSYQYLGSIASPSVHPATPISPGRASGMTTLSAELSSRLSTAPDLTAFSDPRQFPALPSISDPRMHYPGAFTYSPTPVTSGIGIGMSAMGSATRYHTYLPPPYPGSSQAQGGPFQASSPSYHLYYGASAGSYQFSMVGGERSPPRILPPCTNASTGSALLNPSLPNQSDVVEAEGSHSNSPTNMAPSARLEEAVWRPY
Chain of Runt-related transcription factor 1 (Homo sapiens) + Core-binding factor subunit beta (Homo sapiens) (Q13951 whole entry, looked up): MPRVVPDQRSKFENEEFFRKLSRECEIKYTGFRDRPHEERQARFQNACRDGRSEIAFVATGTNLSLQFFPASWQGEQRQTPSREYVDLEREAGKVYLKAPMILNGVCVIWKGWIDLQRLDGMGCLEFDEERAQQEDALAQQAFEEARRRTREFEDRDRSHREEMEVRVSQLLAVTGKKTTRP

activity, negative = inhibition, inactive:
COc1ccc(SC[C@H](Cc2ccccc2)N2CCN(CCc3ccccc3)CCC2=O)cc1 -4.77%, CON(C)S(=O)(=O)c1ccc2c(c1)NC(=O)C1CCCN21 (configuration not stated) -0.392%, O=C(NCCc1ccccn1)c1cccnc1Oc1ccc(Cl)cc1 -1.09%, COc1ccc(SCCN2CCN(CC(C)C)CCC2=O)cc1, Cc1ccccc1C(OCCN(C)C)C1CCCCC1 (configuration not stated) -1.22%, COC(=O)c1ccc(C(NC(=O)OCc2ccccc2)/C(F)=C/[C@@H](C)C(=O)O)cc1 (some centres not stated) 5.16%, C[C@@H]1O[C@@H](OC[C@H]2O[C@@H](Oc3cc(O)c4c(c3)O[C@H](c3ccc(O)c(O)c3)CC4=O)[C@H](O)[C@@H](O)[C@@H]2O)[C@H](O)[C@H](O)[C@H]1O 9.48%, COc1ccc(NC(=O)CSc2ncnc3[nH]ncc23)cc1 3.92%, COc1ccc(-c2nc3c(c4c2C[C@H](c2ccccc2)OC4)CN(C(=O)c2cccnc2)CC3)c(C)c1 2.51% [at 13.1 µM], CC1CCN(C(=S)c2ccc(-c3ccc(Cl)cc3Cl)o2)CC1 -20.9%, O=C(/C=C/c1ccc(OCc2c(F)cccc2Cl)cc1)N1CCOCC1 2%, OCCC(O)CO (configuration not stated), COc1ccc2cc(-c3[nH]ncc3CNCCn3nc(C)cc3C)ccc2c1 -0.162%, COC(=O)c1ccc([C@@H](O)[C@H](C)C(=O)CC(=O)OC(C)(C)C)cc1 2.81%, O=C(Nc1cc(C(=O)Nc2ccc(S(=O)(=O)O)cc2)cc(C(=O)Nc2ccc(S(=O)(=O)O)cc2)c1)Nc1cc(C(=O)Nc2ccc(S(=O)(=O)O)cc2)cc(C(=O)Nc2ccc(S(=O)(=O)O)cc2)c1 2.73%, Cc1ccccc1C(CC(=O)c1cccs1)C(C#N)C#N (configuration not stated) 5.81%, CC[C@H](C)[C@H](NC(=O)[C@@H](N)CCC(=O)O)C(=O)N[C@@H](CC(C)C)C(=O)N[C@@H](CC(=O)O)C(=O)N[C@H](C(=O)N1CCC[C@H]1C(=O)N[C@@H](CO)C(=O)N[C@H](C(=O)O)[C@@H](C)O)C(C)C 6.33%, CCCCOc1ccc(C(=O)N/C(=C/C=C/c2ccccc2)C(=O)N2CCOCC2)cc1 -2.12%, CC(Oc1cccc(NC(=O)c2cccs2)c1)C(=O)c1ccccc1 (configuration not stated) 8.25%, Cc1cccc(Nc2nc3c(S(=O)(=O)c4ccccc4)nnn3c3ccccc23)c1C 5.47%, CCO[C@@H]1OC(C(N)=O)=C[C@H](c2ccc(Br)cc2)[C@H]1CCCO -3.58%, O=c1c(O)c(-c2ccc(O)cc2)oc2ccccc12 15.3%, N=c1n(CCc2ccccc2)c2ccccc2n1Cc1ccccc1F -3.25%, O=C1CCC(=O)N(O)CCCCCNC(=O)CCC(=O)N(O)CCCCCNC(=O)CCC(=O)N(O)CCCCCN1 -0.792%, CC1CN(c2nc(-c3ccccc3)nnc2-c2ccccc2)CC(C)O1 (configuration not stated) -2.13%, CCOCCCNCc1ccc(OCc2ccc(F)cc2)c(OC)c1 5.35%, O=C(NCc1ccco1)c1ccc(NS(=O)(=O)c2cccc([N+](=O)[O-])c2)cc1 -3.71%, COc1cc(OC)c2c(c1C(CCN1CCCCC1)c1ccc(N(C)C)cc1)OC(=O)CC2c1ccc(N(C)C)cc1 (configuration not stated) -23.3%, O=C(NCC1CCCO1)c1ccccc1-c1nc(-c2ccccc2Cl)no1 (configuration not stated) 7.64%, COc1ccc(CCNC(=O)CSc2nc(-c3ccc(OC)c(OC)c3)ccc2C#N)cc1 -1.06%, COc1ccc(C[C@H](C(=O)O)N2C(=O)c3ccc(C(=O)O)cc3C2=O)cc1 20.6%, O=C(N/N=C/c1ccc(Cl)cc1)c1nc2ccc([N+](=O)[O-])cc2c(=O)[nH]1 -8.86%, COc1ccc(-c2ccc(OC)c(C3C4C=CCC(C)C4C(=O)N3Cc3ccccc3)c2)cc1C (configuration not stated) 14.2%, O=S(O)S(=O)(=O)O 2.05%, CCN(CC)N=Nc1cccc(NC(C)=O)c1 0.472%, Cc1cc(N(C)C)nc(Cl)n1 24.8%, CN(C)C(=O)c1ccc2c(c1)C1C3CCC(C3)C1C(c1ccccc1)N2 (configuration not stated) -1.89%, COC(=O)c1c(C)oc(C)c1S(=O)(=O)Nc1ccc(C(C)C)cc1 4.81%, O=C(/C=C/c1ccc2c(c1)OCO2)NCc1cn2cc(Cl)ccc2n1 10.5%, C=CCCC(=O)Nc1nc(C)c(-c2csc(Nc3ccc(Cl)cc3)n2)s1 -6.07%, COc1ccc2[nH]c3c(C)c4cc[n+](C)cc4c(C)c3c2c1 -13.8%, CCCCCCCC1=Cc2ccc(F)cc2C(C(C(=O)OC)C(=O)OC)N1C(=O)OC (configuration not stated), CCOC(OCC)OCC 13.3%, Cc1ccc(-c2nnc(-n3nnc4ccccc43)c3ccccc23)cc1 -5.67%, COc1ccc(C2CC(O)(c3ccccc3)Oc3cc(C)cc(C)c32)cc1 (configuration not stated) 10.1%, CC(=O)Nc1ccc(S(=O)(=O)N2N=NC3C2C2CC4C3(CN(C(=O)OC(C)(C)C)S4(=O)=O)O2)cc1 (configuration not stated) -0.112%, C=C1CCN(C(CC(C)C)C(=O)NCc2cc(OC)c(OC)c(OC)c2)S(=O)(=O)c2ccccc21 (configuration not stated) 26.6%, COc1cc(NC(=S)N2CCCC(C)C2)c(OC)cc1Cl (configuration not stated) 7.75%, COC(=O)CCc1ccccc1S(=O)(=O)N(CCC(=O)OC)Cc1ccccc1 20.5%, OC1CCCN(c2ncnc3c2nnn3Cc2c(F)cccc2Cl)C1 (configuration not stated) 9.2%, COc1ccc(CN2CCC(=O)c3ccccc3S2(=O)=O)cc1 5.44%, COc1ccc(C2/C=C\CN(Cc3ccco3)C(C)C(=O)N2Cc2ccc(F)cc2)cc1 (configuration not stated) -1.62%
